# Source: PubChem BioAssay AID2402 (Southern Research Specialized Biocontainment Screening …, 2010)
# Entries with a potency or affinity are not part of this list. Values without a mark were called inactive.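 The calls were made as follows: active = viability below 70% at one or more tested doses; inactive = viability above 70% at every dose tested.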
# Assay: cytotoxicity of synthesized analogs in Vero cells, SAR follow-up, cytotoxicity control for West Nile virus antiviral project, cell-based, set II (AID 2402)
# Settings: Vero E6 viability, CellTiter-Glo, 72 h; series mostly up to 100 µM; viability: at the top concentration
row,SMILES,viability
1,O=C(CSc1nc2ccccc2c(=O)n1-c1ccccc1)Nc1ccc2c(c1)CCC2,78.5%
2,Cc1cccc2c(=O)n3c(nc12)CCC3,82.8%
3,O=[N+]([O-])c1ccc2c(c1)C(O)N1CCCC1=N2 (stereo not given),77.9%
4,OC1c2cc(I)ccc2N=C2CCCN21 (stereo not given),106% [at 200 µM]
5,Cc1cc(OC(=O)c2c(F)cccc2F)n(Cc2ccccc2)n1,94% [at 200 µM]
6,CC(=O)Nc1ccc2nc3n(c(=O)c2c1)CCC3,86.2%
7,O=c1c2cccc(Cl)c2nc2n1CCC2,81.5%
8,CC1(O)c2cc(Br)ccc2N=C2CCCN21 (stereo not given),73.1%
9,O=C(CSc1nc2ccccc2c(=O)n1-c1ccc(F)cc1)Nc1ccc2c(c1)OCCO2,80.1%
10,Cc1cccc2nc3n(c(=O)c12)CCC3,87.6%
11,COc1ccccc1NC(=O)CSc1nc2ccccc2c(=O)n1-c1ccc(F)cc1,101%
12,Nc1ccc2nc3n(c(=O)c2c1)CCC3,88.1%
13,Cc1ccc2nc3n(c(=O)c2c1)CCC3,76.8%
14,COc1ccc(NC(=O)CSc2nc3ccccc3c(=O)n2-c2ccc(F)cc2)cc1,82%
15,O=c1c2c(F)cccc2nc2n1CCC2,102%
